Assay results published in PubChem BioAssay.
The source made the active and inactive calls.

Experiments:
[1] = E. coli DRC41 culture turbidity changes, primary screen, E. coli filamentation inducer project, strain DRC41, OD650, 48 h (AID 1152);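 also: E. coli MC1000 strain DRC41 lacking acrAB efflux pump and sulA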; details: E. coli DRC41 (acrAB sulA), higher = more signal, called active from +8 up or from −8 down
[2] = small-molecule binders of probe aLefty1, primary screen, biochemical, small-molecule microarray, 635/667 nm fluorescence (AID 1153); details: higher = more signal;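 also: score merges spot fluorescence with signal-to-noise ratio from the scanned slide images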
[3] = PSAC antagonists in infected red cells, primary screen, cell-based, P. falciparum Indochina, OD700, 1 h (AID 1154); details: P. falciparum Indochina infected RBC osmotic lysis, higher = more signal, called active from +8 up or from −8 down
[4] = PSAC antagonists in infected red cells, primary screen, cell-based, P. falciparum Indochina, OD700, 2 h (AID 1155);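 also: lysis reports solute entry through the parasite surface anion channel PSAC; channel blockers reduce lysis of infected cells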; details: P. falciparum Indochina infected erythrocytes, osmotic lysis OD700; higher = more signal, called active from +8 up or from −8 down
[5] = osmotic lysis modulators in infected erythrocytes, primary screen, PSAC antagonist project, cell-based, P. falciparum Indochina, OD700, 3 h (AID 1156); details: higher = more signal, called active from +8 up or from −8 down
[6] = PSAC antagonists in infected red cells, primary screen, cell-based, P. falciparum Indochina, OD700, 18 h (AID 1157); details: P. falciparum Indochina infected erythrocytes, osmotic lysis OD700, 18 h; higher = more signal, called active from +8 up or from −8 down
[7] = modulators of S6 phosphorylation in cells, primary screen, cell-based, A549, cytoblot, luminescence, serum-stimulated (AID 1158); details: A549 phospho-S6 cytoblot, 5 h, higher = more signal;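 also: serum-stimulated A549 lung adenocarcinoma cells; signal is phosphorylated S6 detected by cytoblot immunostaining with HRP secondary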
[8] = target: NADPH oxidase 2 (Homo sapiens) (UniProt P04839); assay: NOX2-dependent H2O2 signal modulators, primary screen, NOX inhibitor project, cell-based, HEK293-NOX2, PMA-stimulated, Amplex Red fluorescence (AID 1159); details: 45 min, higher = more signal, called active from +8 up or from −8 down; also: test concentration not given here
[9] = target: NADPH oxidase 4 (Homo sapiens) (UniProt Q9NPH5); assay: NOX4-dependent H2O2 signal modulators, primary screen, NOX inhibitor project, cell-based, HEK293-NOX4, tetracycline-induced, Amplex Red fluorescence (AID 1160); details: 45 min, higher = more signal, called active from +8 up or from −8 down
[10] = target: NADPH oxidase 5 (Homo sapiens) (UniProt Q96PH1); assay: NOX5-dependent H2O2 signal modulators, primary screen, NOX inhibitor project, cell-based, HEK293-NOX5, Amplex Red fluorescence (AID 1161); details: HEK293-NOX5, ionomycin, 45 min, higher = more signal
[11] = A549 cell viability effects, profiling panel, calcein-AM fluorescence, 48 h, basal (AID 1162); details: higher = more signal; also: test concentration not given here
[12] = adipocyte viability effects, profiling panel, cell-based, 3T3-L1 adipocytes, calcein-AM fluorescence, 48 h, basal (AID 1163); details: 3T3-L1 adipocytes viability, higher = more signal; also: test concentration not given here
[13] = HepG2 cell viability effects, profiling panel, calcein-AM fluorescence, 48 h, basal (AID 1164); details: higher = more signal; also: test concentration not given here
[14] = MM1S cell viability effects, profiling panel, calcein-AM fluorescence, 48 h, basal (AID 1165); details: higher = more signal;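 also: viability of MM1S multiple myeloma cells under basal unstimulated conditions; test concentration not given here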
[15] = basal RPMI8226 viability, no added stimulus, profiling panel, cell-based, calcein-AM fluorescence, 48 h, PK04 Diversity Set (AID 1166); details: RPMI8226 myeloma viability, higher = more signal;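 also: cells grown under basal conditions without added stimulus; test concentration not given here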
[16] = basal HepG2 mitochondrial membrane potential changes, profiling panel, cell-based, JC-1 fluorescence, 24 h, 100 nL compound (AID 1167); details: higher = more signal; also: test concentration not given here
[17] = basal 3T3-L1 adipocyte mitochondrial potential changes, profiling panel, cell-based, JC-1 fluorescence, 3T3-L1 adipocytes, 24 h, 100 nL compound (AID 1168); details: JC-1 mitochondrial fluorescence, higher = more signal, called active from +8 up or from −8 down; also: test concentration not given here
[18] = basal RPMI8226 mitochondrial membrane potential changes, profiling panel, cell-based, JC-1 fluorescence, 24 h, 100 nL compound (AID 1169); details: RPMI8226 myeloma, JC-1 mitochondrial potential fluorescence, higher = more signal; also: test concentration not given here
[19] = basal MM1S mitochondrial membrane potential changes, profiling panel, cell-based, JC-1 fluorescence, 24 h, 100 nL compound (AID 1170); details: higher = more signal; also: test concentration not given here
[20] = A549 lung cancer cell viability effects, profiling panel, resazurin fluorescence, 24 h, PK04 Diversity Set (AID 1171); details: higher = more signal, called active from +8 up or from −8 down; also: test concentration not given here

Chain of NADPH oxidase 4 (Homo sapiens) (Q9NPH5 whole entry, looked up): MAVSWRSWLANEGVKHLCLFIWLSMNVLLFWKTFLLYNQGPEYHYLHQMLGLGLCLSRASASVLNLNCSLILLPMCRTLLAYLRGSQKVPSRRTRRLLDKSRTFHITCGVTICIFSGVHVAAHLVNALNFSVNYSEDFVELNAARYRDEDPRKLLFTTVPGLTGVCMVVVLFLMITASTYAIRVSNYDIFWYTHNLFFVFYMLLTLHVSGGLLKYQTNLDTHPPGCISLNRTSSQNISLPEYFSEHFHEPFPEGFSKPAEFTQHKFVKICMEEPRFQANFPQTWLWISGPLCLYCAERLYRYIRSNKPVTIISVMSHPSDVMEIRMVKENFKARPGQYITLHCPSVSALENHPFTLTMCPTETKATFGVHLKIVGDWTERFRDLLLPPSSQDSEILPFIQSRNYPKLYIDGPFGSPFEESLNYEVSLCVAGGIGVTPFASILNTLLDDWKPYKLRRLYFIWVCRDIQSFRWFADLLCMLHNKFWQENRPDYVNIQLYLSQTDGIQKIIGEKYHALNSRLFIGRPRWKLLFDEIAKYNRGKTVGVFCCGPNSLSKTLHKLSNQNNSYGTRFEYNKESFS
Chain of NADPH oxidase 2 (Homo sapiens) (P04839 whole entry, looked up): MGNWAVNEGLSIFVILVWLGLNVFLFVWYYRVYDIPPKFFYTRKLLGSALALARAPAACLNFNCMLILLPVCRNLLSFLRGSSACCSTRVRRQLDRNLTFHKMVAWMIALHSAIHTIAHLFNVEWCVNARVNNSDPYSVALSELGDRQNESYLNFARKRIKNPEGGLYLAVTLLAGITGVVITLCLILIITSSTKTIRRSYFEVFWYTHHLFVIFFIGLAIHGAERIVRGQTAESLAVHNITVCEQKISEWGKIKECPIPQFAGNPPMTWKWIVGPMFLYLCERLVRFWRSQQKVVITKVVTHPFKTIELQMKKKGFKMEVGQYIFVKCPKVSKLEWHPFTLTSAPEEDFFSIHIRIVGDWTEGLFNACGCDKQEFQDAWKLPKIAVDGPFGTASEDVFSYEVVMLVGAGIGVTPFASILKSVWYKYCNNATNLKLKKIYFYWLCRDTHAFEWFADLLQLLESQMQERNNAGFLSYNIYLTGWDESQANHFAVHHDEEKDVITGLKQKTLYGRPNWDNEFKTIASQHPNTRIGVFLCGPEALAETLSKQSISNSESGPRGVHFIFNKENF
Chain of NADPH oxidase 5 (Homo sapiens) (Q96PH1 whole entry, looked up): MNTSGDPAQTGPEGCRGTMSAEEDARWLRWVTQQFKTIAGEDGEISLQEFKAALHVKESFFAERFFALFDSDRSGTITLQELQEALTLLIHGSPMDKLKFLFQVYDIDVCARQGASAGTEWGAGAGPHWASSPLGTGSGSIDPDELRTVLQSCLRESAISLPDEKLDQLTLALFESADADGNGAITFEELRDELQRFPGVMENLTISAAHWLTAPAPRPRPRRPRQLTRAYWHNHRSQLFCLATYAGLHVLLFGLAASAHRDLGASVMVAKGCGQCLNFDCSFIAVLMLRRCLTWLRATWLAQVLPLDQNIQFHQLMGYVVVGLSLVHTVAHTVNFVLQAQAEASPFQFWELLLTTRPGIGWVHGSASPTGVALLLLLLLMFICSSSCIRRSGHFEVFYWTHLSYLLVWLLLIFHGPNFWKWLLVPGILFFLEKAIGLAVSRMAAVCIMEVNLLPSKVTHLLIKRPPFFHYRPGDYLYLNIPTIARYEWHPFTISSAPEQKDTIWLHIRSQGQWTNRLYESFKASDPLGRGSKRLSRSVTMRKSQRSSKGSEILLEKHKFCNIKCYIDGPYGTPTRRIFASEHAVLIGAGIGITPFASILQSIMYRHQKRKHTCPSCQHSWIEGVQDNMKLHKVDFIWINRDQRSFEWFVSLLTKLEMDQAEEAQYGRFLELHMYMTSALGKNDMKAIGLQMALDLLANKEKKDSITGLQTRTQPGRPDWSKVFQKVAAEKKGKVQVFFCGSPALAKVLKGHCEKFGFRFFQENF

Compound	z-score [1]	composite z-score [2]	z-score [3]	z-score [4]	z-score [5]	z-score [6]	z-score [7]	z-score [8]	z-score [9]	z-score [10]	z-score [11]	z-score [12]	z-score [13]	z-score [14]	z-score [15]	z-score [16]	z-score [17]	z-score [18]	z-score [19]	z-score [20]
COCCOC(=O)N1C(=O)[C@@]2(c3cc(C#CC4(O)CCCCCC4)ccc31)[C@H](C(N)=O)[C@H]1C(=O)O[C@H](c3ccccc3)[C@H](c3ccccc3)N1[C@@H]2c1ccc(OCCO)cc1	-0.0172 (inactive)	0.0861	3.59 (inactive)	1.45 (inactive)	0.843 (inactive)	1.01 (inactive)	0.0826	1.52 (inactive)	0.984 (inactive)	0.923	-0.502	-0.0582	-1.71	-2.99	-4.26	-1.97	-0.69 (inactive)	-1.29	-1.7	-1.54 (inactive)
COc1cccc(C)c1NC(=O)O[C@H]1[C@H](OC(=O)Nc2ccccc2)[C@@H](OC(=O)Nc2ccccc2)[C@@H](OC)O[C@@H]1CO	-0.818 (inactive)	0.26	3.02 (inactive)	0.121 (inactive)	0.376 (inactive)	0.421 (inactive)	0.249	-7.01 (inactive)	-1.26 (inactive)	-2.29	-1.86	0.861	-1.9	-2.59	-3.26	-0.702	1.17 (inactive)	-1.05	0.0418	-3.49 (inactive)
CCCCC(=C=CC[C@H](O)c1cccc(OCCO)c1)C[C@H](O)c1cc(Cl)cc(Cl)c1O	0.513 (inactive)	0.0999	22 (active)	5.56 (inactive)	0.718 (inactive)	1.48 (inactive)	0.295	-2.45 (inactive)	-1.46 (inactive)	-2.02	0.827	-0.241	0.358	-3.12	-1.24	0.0773	0.309 (inactive)	-0.00147	-1.05	1.57 (inactive)
COc1cc2c(cc1OC)CN(C(=O)[C@@H]1[C@H]3C(=O)O[C@H](c4ccccc4)[C@H](c4ccccc4)N3[C@H](c3ccc(O)cc3)[C@@]13C(=O)Nc1ccc(C#CC4=CCCCC4)cc13)CC2	2.03 (inactive)	0.298	1.18 (inactive)	0.925 (inactive)	1.2 (inactive)	1.23 (inactive)	0.458	1.36 (inactive)	1.03 (inactive)	-0.337	0.434	0.641	0.618	-0.126	-1.58	-0.948	0.165 (inactive)	-0.733	0.328	0.175 (inactive)
COCCOC(=O)N1C(=O)[C@@]2(c3cc(C#CCNC(N)=O)ccc31)[C@H](C(N)=O)[C@H]1C(=O)O[C@H](c3ccccc3)[C@H](c3ccccc3)N1[C@@H]2c1ccc(O)cc1	0.989 (inactive)	0.316	1.65 (inactive)	-0.132 (inactive)	-1.12 (inactive)	0.141 (inactive)	0.189	0.161 (inactive)	-0.181 (inactive)	0.00933	1.05	-0.142	0.779	0.394	-0.896	-0.507	-0.0468 (inactive)	-0.883	0.326	1.22 (inactive)
COC(=O)[C@@]1(Cc2ccc(F)cc2)[C@H]2c3cc(C(=O)N(C)C)n(CCF)c3C[C@H]2CN1C(=O)c1ccccc1	1.28 (inactive)	-0.012	2.02 (inactive)	-0.771 (inactive)	-1.04 (inactive)	-1.29 (inactive)	0.456	0.532 (inactive)	0.864 (inactive)	-3.46	-0.063	-0.138	0.121	0.066	0.266	-0.0126	0.696 (inactive)	-0.37	0.328	-0.957 (inactive)
Cc1ccc(N2C(=O)c3ccccc3[C@@H](C(=O)NCCN3CCOCC3)[C@@H]2c2ccc(CO)cc2)nc1	0.279 (inactive)	-0.303	0.443 (inactive)	-0.229 (inactive)	-0.319 (inactive)	0.155 (inactive)	-0.334	0.335 (inactive)	-0.36 (inactive)	-1.86	-0.619	0.112	-0.45	0.128	0.0765	-0.274	0.111 (inactive)	-0.171	0.235	0.444 (inactive)
CCCNC(=O)[C@@]1(Sc2ccc(C)cc2)CC(=O)N(Cc2cc(C(F)(F)F)cc(C(F)(F)F)c2)[C@@H]1c1ccc(CO)cc1	1.63 (inactive)	-0.193	2.74 (inactive)	0.285 (inactive)	0.25 (inactive)	-1.15 (inactive)	2.9	0.584 (inactive)	-0.589 (inactive)	0.207	-0.259	1.2	-0.609	-0.254	-0.312	-0.537	0.196 (inactive)	0.293	-0.765	0.149 (inactive)
Cc1ccc(S(=O)(=O)N2[C@@H](c3ccccc3)C(C(=O)O)=C[C@H]2C(C)(C)C)cc1	-0.576 (inactive)	-0.0318	0.386 (inactive)	0.0156 (inactive)	0.136 (inactive)	0.61 (inactive)	-0.222	0.384 (inactive)	-0.539 (inactive)	-0.36	-0.756	-0.625	-0.558	0.611	-0.711	-0.747	-0.465 (inactive)	-0.369	-0.953	-1.11 (inactive)
CCOC(=O)C[C@H]1[C@H](OC(=O)c2cc3ccccc3oc2=O)[C@@H](NC(=O)Cc2ccc(OC)cc2)c2cc(OCCCO)ccc2N1C(=O)Cc1ccc(OC)cc1	0.983 (inactive)	1.28	6.34 (inactive)	-1.26 (inactive)	-0.456 (inactive)	-2.42 (inactive)	1.32	1.38 (inactive)	1.52 (inactive)	0.991	1.16	1.68	0.37	0.789	0.148	0.164	-0.3 (inactive)	0.301	-0.985	0.551 (inactive)
Cc1ccc(S[C@]2(C(=O)NC(C)C)CC(=O)N(Cc3ccccc3)[C@@H]2c2ccc(CO)cc2I)cc1	0.214 (inactive)	0.164	5.59 (inactive)	0.654 (inactive)	0.59 (inactive)	0.231 (inactive)	-0.35	0.671 (inactive)	-0.818 (inactive)	1.76	0.15	0.547	1	-2.02	-1.69	0.744	0.98 (inactive)	-0.25	-1.23	-1.13 (inactive)
[N-]=[N+]=NCc1ccccc1[C@H]1OC(c2ccc(OCCCO)cc2)=N[C@@]1(Cc1ccccc1N=[N+]=[N-])C(N)=O	-0.0584 (inactive)	0.439	22.9 (active)	3.47 (inactive)	1.46 (inactive)	0.79 (inactive)	0.362	-4.46 (inactive)	-0.74 (inactive)	-2.11	-0.0372	-0.117	-0.18	-1.84	-1.76	-0.255	0.199 (inactive)	-1.06	-0.928	0.85 (inactive)
CC(C)C[C@@H]1NC(=O)[C@H]2C[C@@H](C(=O)O)[C@@H](c3cccc(OCCO)c3)N2C1=O	0.441 (inactive)	0.0794	6.12 (inactive)	1.34 (inactive)	-2.36 (inactive)	0.595 (inactive)	0.793	-0.911 (inactive)	-0.69 (inactive)	-0.0644	-0.218	-0.234	-0.072	-1.36	-0.0757	0.664	-0.115 (inactive)	-0.0946	-0.449	0.668 (inactive)
CC(C)c1ccc(NN2C(C(O)C3=C[C@H]4C[C@@H](C3)C4(C)C)C=CC3C(=O)N(c4ccccc4)C(=O)C32)cc1 (stereo not given in full)	-0.736 (inactive)	0.587	1.8 (inactive)	1.13 (inactive)	0.0675 (inactive)	1.37 (inactive)	-0.578	-0.843 (inactive)	-3.08 (inactive)	-1.62	0.0464	-0.395	0.165	-1.16	-1.04	-2.56	-0.401 (inactive)	-0.366	0.758	-0.186 (inactive)
CC(C)(C)OC(=O)CC[C@@]1(C(=O)N2CCOCC2)N=C(c2ccc(OCCCO)cc2)O[C@@H]1c1ccccc1CN=[N+]=[N-]	0.409 (inactive)	0.85	27 (active)	14.9 (active)	-0.762 (inactive)	1.11 (inactive)	-0.449	0.825 (inactive)	2.1 (inactive)	2.05	-0.688	1.35	-0.261	-0.169	-1.58	0.259	-0.506 (inactive)	-0.546	-0.567	0.792 (inactive)
CO[C@H]1O[C@H](CO)[C@@H](OC(=O)Nc2ccccc2)[C@@H]2OC(=O)[C@@H](Cc3ccccc3)C/C=C/C[C@H](Cc3ccccc3)C(=O)O[C@@H]12	0.364 (inactive)	-0.093	0.131 (inactive)	0.162 (inactive)	0.288 (inactive)	0.0794 (inactive)	-0.0813	-2.79 (inactive)	-0.266 (inactive)	-1.3	-0.255	-0.0852	0.297	0.36	0.335	-0.502	2.28 (inactive)	-0.532	-1.65	-0.869 (inactive)
